# A selection: hits, their analogues and other compounds. The true share with any hit is near 7.6%.
# RORg inh = qHTS for inhibitors of ROR gamma transcriptional activity; Nuclear receptor ROR-gamma (Mus musculus), P51450; Drosophila S2 Gal4-RORgamma UAS-luciferase reporter, 20 h; Potency, µM (top dose mostly 53.6 µM), without a hit: at the highest dose activity change, negative = inhibition, most hits filed as inhibitors; actives 5.4% (n = 310,000); AID 2551, 2010; further: potency means the concentration at half of the fitted maximal effect; on the % scale 0 is the no-effect control and ±100 the full control effect; nearly all actives have a fitted effect of over 60% in size
# Target sequence (P51450 whole entry, looked up, the tested form may be a part): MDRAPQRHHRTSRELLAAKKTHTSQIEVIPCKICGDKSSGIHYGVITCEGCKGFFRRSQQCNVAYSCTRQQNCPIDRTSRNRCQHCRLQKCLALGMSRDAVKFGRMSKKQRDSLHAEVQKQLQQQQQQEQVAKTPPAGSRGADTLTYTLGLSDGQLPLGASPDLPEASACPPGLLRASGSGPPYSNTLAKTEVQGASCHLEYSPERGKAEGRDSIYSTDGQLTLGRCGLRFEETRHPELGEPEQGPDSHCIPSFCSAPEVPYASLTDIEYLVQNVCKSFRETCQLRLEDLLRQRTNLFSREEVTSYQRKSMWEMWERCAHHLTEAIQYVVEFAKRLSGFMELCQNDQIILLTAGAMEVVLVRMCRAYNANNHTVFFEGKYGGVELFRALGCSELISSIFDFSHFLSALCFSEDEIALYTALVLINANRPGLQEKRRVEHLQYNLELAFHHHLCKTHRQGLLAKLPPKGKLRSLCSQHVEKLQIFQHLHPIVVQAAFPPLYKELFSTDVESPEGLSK
#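 ROR gamma transcriptional activity was tracked as Gal4-UAS luciferase output in stably transfected Drosophila Schneider cells, with compound added 1 hr before 700 uM copper sulfate induction and a 20 hr ambient-temperature incubation.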
# p53 reactivation = qHTS assay for re-activators of p53 using a Luc reporter; H1299 p53-A138V BP100-luciferase reporter, luminescence, 24 h; actives 0.063% (n = 320,000); AID 504706, 2011; Potency, µM (top dose mostly 92.2 µM), for inactives: at the highest dose activity change, positive = activation, hits mostly activators; further: potency means the concentration at half of the fitted maximal effect; % of control where 0% means no effect; nearly all actives have a fitted effect of over 45% in size
#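 H1299 (p53-null), stable ts p53-A138V + BP100-Luc; 1000 cells/well, Opti-MEM/10% FBS; cpd 4 pt, 1:5; 24 h, 37 deg C, 5% CO2; detection reagent 10 min RT; luminescence.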
# ELG1 DNA repair = qHTS screen for small molecules that inhibit ELG1-dependent DNA repair in human embryonic kidney (HEK293T) cells expressing luciferase-tagged ELG1; actives 2.3% (n = 330,000); Potency, µM (doses to about 46.1 µM), inactives show at the top dose activity change, negative = inhibition, hits mostly inhibitors; AID 504467, 2011; HEK293T ELG1-luciferase reporter, luminescence, 16 h; DNA damage induced by 5-fluorouridine; further: potency means the concentration at half of the fitted maximal effect; on the % scale 0 is the no-effect control and ±100 the full control effect; nearly all actives have a fitted effect of over 55% in size
#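 Quantitative HTS, concentration-response format. 2,000 cells/well co-treated with 5-fluorouridine and compound, 16 hr in 5% CO2 at 37 °C; ONE-Glo luminescence read after 30 min.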
# VP16 counter = VP16 counterscreen qHTS for inhibitors of ROR gamma transcriptional activity | Drosophila S2 Gal4-VP16 UAS-luciferase, luminescence, 20 h | Potency, µM (titrated, usually from 53.6 µM), for inactives: at the highest dose activity, negative = inhibition, actives largely listed as inhibitors | actives 3.5% (n = 310,000) | AID 2546, 2010;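 further: Gal4-VP16 expression switched on by copper sulfate through the metallothionein promoter; potency means the concentration at half of the fitted maximal effect; on the % scale 0 is the no-effect control and ±100 the full control effect; nearly all actives have a fitted effect of over 50% in size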
# BRCA1 expr act = qHTS Assay to Identify Small Molecule Activators of BRCA1 Expression | MCF7-BRCA1-FFLuc reporter, luminescence, 48 h; response scale: scaled: vehicle 0%, 10 µM genistein 100% | AID 624202, 2012 | Potency, µM (top dose mostly 46.1 µM), for inactives: top-dose activation, usual class: activators | actives 1.1% (n = 380,000); further: potency means the concentration at half of the fitted maximal effect; nearly all actives have a fitted effect of over 80% in size
#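 Reporter cells (MCF7, BRCA1 promoter-firefly luciferase) received library compounds across a concentration series for 48 h. End-point luminescence was measured and concentration-effect curves derived after normalization.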
# Giardia kill = Small Molecules that selectively kill Giardia lamblia: qHTS | actives 0.15% (n = 340,000) | activity change, % at 7.66 µM, hits read low | AID 540267, 2011 | Giardia lamblia trophozoite viability; in the data active means activity change below about -80%; inconclusive means between about -30% and that limit;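 further: parasites exposed to compound for two days anaerobically before the ATP read; on the % scale 0 is the no-effect control and ±100 the full control effect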
#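 Trophozoites 100 cells/well + cpd; 48 hrs, 37 deg C, anaerobic. ATPLite 1-Step added, 15-30 min RT, luminescence read (ATP-based viability).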
# * hit, by the source's call; ? = inconclusive; / = no result given; ! = not active in a repeat; [ ] = dose if it differs, or a comment. Unless noted, the call rests on the fitted dose curve; in most records, active means well fitted curve in the direction sought with a large enough effect; inconclusive means small, poorly fitted or top-dose-only effect, or another doubt; inactive means no such curve, though single readings can be large; an effect the other way counts as inactive or inconclusive.
SMILES,RORg inh,p53 reactivation,ELG1 DNA repair,VP16 counter,BRCA1 expr act,Giardia kill
CC1CN(c2ncnc3c2cnn3-c2ccc(Cl)cc2)CC(C)O1 (configuration not stated),17.7%,?,?,-3.0%,3.16µM*,10.8
COc1ccc(O)c(-c2cc(-c3ccc(F)cc3)n[nH]2)c1,12.6µM*,?,?,?,26.7%,15.2
Cn1cnnc1SCC(=O)NC1CCCN(Cc2ccc(Cl)cc2)C1 (configuration not stated),-6.0%,17.8%,-0.1%,8.1%,-14.3%,12.8
N#Cc1c(C(F)(F)F)cc(-c2ccc(F)cc2)[nH]c1=O,?,-0.9%,18.3µM*,-5.3%,-35.7%,10.5
CCOc1cc(/C=C/c2cc(C(=O)O)c3ccccc3n2)ccc1OC,12.6µM*,?,?,?,68.7%,?
COc1cc(O)c(C(CC(=O)N2CCCCC2)c2ccc(N(C)C)cc2)c(OC)c1 (configuration not stated),1µM*,-4.1%,0.0%,5.8%,-7.1%,17.9
Cc1ccc(S(=O)(=O)N2CCC(C(=O)OCc3ccccc3)CC2)cc1C,/,0.3%,7.0%,/,5.3%,-27.9
CCOc1ccc(NC(=S)NC(C)CCc2ccccc2)cc1 (configuration not stated),2.51µM*,-3.0%,?,7.08µM*,-35.1%,-7.5
Cc1ccc(NC(=O)c2cnccn2)cc1,0.3%,23.3%,?,2.2%[10 µM],107.1%,-16.2
Cc1cccc(CN2CCN(C(=S)Nc3ccccc3)CC2)c1,3.98µM*,-0.9%,3.8%,?,-4.6%,11.1
Cc1ccc(C(C)C)c(OC/C(O)=C(\C#N)c2nc3ccccc3[nH]2)c1,2.24µM*,5.0%,16.4µM*,?,-65.2%,-3.1
CCC(=O)Nc1ccc(OC)cc1OC,7.3%,-3.5%,6.6%,-3.2%,-30.1%,5.0
Cc1ccc2nc(-c3ccc4c(c3)OCCO4)cc(C(=O)O)c2c1,5.01µM*,0.7%,?,7.2%[0.365 µM],52.4%,-29.2
CCOc1ccc(C(=O)N2CCN(Cc3ccccc3)CC2)cc1,24.8%,0.2%,?,1.3%,25.1%,4.0
O=[N+]([O-])c1ccccc1CCO,10.1%,/,/,-18.0%,/,/
CCNC(=S)Nc1ccc(OCC)cc1,12.6µM*,1.2%,9.6%,?,28.0%,-16.0
O=C(NC1CCN(S(=O)(=O)c2ccc(Cl)cc2)CC1)C1CCCCC1,11.4%,11.1%,2.7%,9.2%,-3.9%,?
CC(Sc1n[nH]c(-c2cccs2)n1)C(=O)Nc1ccc(C(N)=O)cc1 (configuration not stated),/,14.4%,?,/,-18.2%,8.6
CN1CCN(CCCN2c3ccccc3Sc3ccc(C(F)(F)F)cc32)CC1,?,-4.4%,-10.1%,14.1µM*!,-50.3%,-21.9
COc1cccc(CNC(=S)Nc2cc(C)cc(C)c2)c1,4.47µM*,-3.9%,-3.0%,-16.3%[10 µM],-23.7%,8.2
COc1cc(O)cc(O)c1,7.0%,/,/,1.1%,/,/
COc1cccc(C2=NOC(C(=O)NCc3cccs3)C2)c1 (configuration not stated),14.5%,?,?,4.2%,-39.4%,-8.6
C/C(=N\NC(=O)CN1CCCCC1)c1ccccc1O,3.55µM*,24.9%,?,15.8µM*,-38.1%,-16.3
C=CCn1c(Cc2cccc3ccccc23)n[nH]c1=S,3.98µM*,11.1%,-0.2%,11.2µM*,-7.2%,1.2
CC(=O)c1ccc(NC2=C(N3CCOCC3)C(=O)c3ccccc3C2=O)cc1,-42.1%,2.4%,?,16.9%,-89.2%,-8.0
SMILES,RORg inh,p53 reactivation,ELG1 DNA repair,VP16 counter,BRCA1 expr act,Giardia kill
CCOc1ccc(NC(=O)NCc2cccn2C)cc1,23.8%,18.3%,?,-1.9%,?,-21.8
COc1ccc(OC)c(N(CC(=O)NC2CCCC2)S(=O)(=O)c2ccc(OC)c(OC)c2)c1,2.9%,-9.9%,?,-0.9%,-18.1%,2.9
O=C(Nc1nccs1)C1CCN(S(=O)(=O)c2ccc(F)cc2)CC1,5.4%,-2.0%,-4.1%,-5.0%,-0.9%,-0.3
O=C(N/N=C/C1CC=CCC1)c1cc2ccccc2cc1O (configuration not stated),10µM*,9.2%,-14.1%,?,-25.5%,9.7
Cc1nnc(C)n1/N=C/c1c(O)ccc2ccccc12,-14.8%,3.7%,26.2%,4.9%,-40.1%,92.1
C=CCn1c(-c2cc3c(s2)CCC(CC)C3)n[nH]c1=S (configuration not stated),2.24µM*,?,?,?,0.0%,-16.2
COc1cccc(Oc2cc(NN3CCCCC3)c([N+](=O)[O-])cc2[N+](=O)[O-])c1OC,-0.6%,/,22.2%,-0.3%,-23.5%,41.6
Cc1ccc(C)c(N2CN(Cc3ccco3)CNC2=S)c1,6.31µM*,-3.8%,2.3%,10µM*,-16.7%,-4.8
CC(C)CN(C)C(=O)CCc1nnc(Cc2cccc(C(F)(F)F)c2)o1,11.2%,?,?,-11.4%,10µM*,8.1
COc1ccc(CCNC(=O)CSc2ccsc2[N+](=O)[O-])cc1OC,4.8%,-5.1%,3.4%,4.1%,5.3%,-88.9*
CCn1nc(NC(C)=O)c2cc3cccc(C)c3nc21,-1.2%,-5.4%,-4.3%,-2.1%,-18.1%,5.4
O=C(c1cnccn1)N1CCC2(CC1)CN(c1cccc(-c3ccccc3)c1)C2,-3.5%,/,/,5.01µM*,/,/
CCOc1cccc(/C=C/c2cc(C(=O)O)c3ccccc3n2)c1OC,4.47µM*,0.9%,?,?,-1.5%,?
Cc1nn(Cc2ccc(Cl)cc2)c(C)c1NC(=O)C(c1ccccc1)c1ccccc1,11.2µM*,-2.3%,?,-0.9%,-14.4%,5.3
COc1ccc(-c2n[nH]c(=S)n2CC(C)C)cc1,10µM*,2.4%,-2.1%,?,-1.1%,-12.5
CCOc1ccc(OCC)c(NC(=O)CN(C)S(=O)(=O)c2ccc3c(c2)CCCC(=O)N3)c1,/,/,/,/,-8.6%,/
CC(C)(C)C(=O)N1CCN(c2ccnc3cc(Cl)ccc23)CC1,35.5%,1.6%,?,-8.6%,-1.8%,2.4
CCN1C(=O)[C@H]2[C@@H](c3ccc(-c4cccc(Cl)c4)c(OC)c3)N3CCC[C@@]3(C(=O)OC)[C@H]2C1=O,/,-0.2%,-5.6%,/,0.0%,0.7
C=CCNC(=S)N1CCN(c2ncc3c(=O)c(C(=O)O)cn(CC)c3n2)CC1,-30.0%,-9.6%,?,0.8%,9.5%,-23.6

# Screening results deposited in PubChem BioAssay by National Center for Advancing Translational Sciences (NCATS).
